According to the supplement of paper PMC11732987, “Enantioselective OTUD7B fragment discovery through chemoproteomics screening and high-throughput optimisation” (Communications Chemistry, 2025):

Key:
Assay in all cases: log2 ratio of Biotin-Ahx-Ub-VS probe labelling (fragment/DMSO); higher = less target engagement (more negative = stronger competition), active = hit call of the paper (q ≤ 0.05, log2 ratio ≤ -1)
Conditions in all cases: compound concentration: 200 uM; treatment time: 3 h
USP34 = USP34 (UniProt Q70CQ2)
Method in brief: (§1)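 Labelling with Biotin-Ahx-Ub-VS (0.5 µM final, 1 h) followed a 3 h triplicate treatment of HEK293T lysate (495 µg per sample, Tris/CHAPS/IGEPAL buffer with protease inhibitors) with fragment at 200 µM or vehicle. Labelled DUBs were NeutrAvidin-enriched, digested with LysC and trypsin, and run by diaPASEF LC-MS/MS. The values, average log2 fragment/vehicle ratios by unpaired t-test, come from global-median-normalised Spectronaut label-free quantities. Proteins with ≥2 unique peptides were used.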

USP36 = molecular target: T1, USP36 (UniProt Q9P275)
T1 sequence (whole entry): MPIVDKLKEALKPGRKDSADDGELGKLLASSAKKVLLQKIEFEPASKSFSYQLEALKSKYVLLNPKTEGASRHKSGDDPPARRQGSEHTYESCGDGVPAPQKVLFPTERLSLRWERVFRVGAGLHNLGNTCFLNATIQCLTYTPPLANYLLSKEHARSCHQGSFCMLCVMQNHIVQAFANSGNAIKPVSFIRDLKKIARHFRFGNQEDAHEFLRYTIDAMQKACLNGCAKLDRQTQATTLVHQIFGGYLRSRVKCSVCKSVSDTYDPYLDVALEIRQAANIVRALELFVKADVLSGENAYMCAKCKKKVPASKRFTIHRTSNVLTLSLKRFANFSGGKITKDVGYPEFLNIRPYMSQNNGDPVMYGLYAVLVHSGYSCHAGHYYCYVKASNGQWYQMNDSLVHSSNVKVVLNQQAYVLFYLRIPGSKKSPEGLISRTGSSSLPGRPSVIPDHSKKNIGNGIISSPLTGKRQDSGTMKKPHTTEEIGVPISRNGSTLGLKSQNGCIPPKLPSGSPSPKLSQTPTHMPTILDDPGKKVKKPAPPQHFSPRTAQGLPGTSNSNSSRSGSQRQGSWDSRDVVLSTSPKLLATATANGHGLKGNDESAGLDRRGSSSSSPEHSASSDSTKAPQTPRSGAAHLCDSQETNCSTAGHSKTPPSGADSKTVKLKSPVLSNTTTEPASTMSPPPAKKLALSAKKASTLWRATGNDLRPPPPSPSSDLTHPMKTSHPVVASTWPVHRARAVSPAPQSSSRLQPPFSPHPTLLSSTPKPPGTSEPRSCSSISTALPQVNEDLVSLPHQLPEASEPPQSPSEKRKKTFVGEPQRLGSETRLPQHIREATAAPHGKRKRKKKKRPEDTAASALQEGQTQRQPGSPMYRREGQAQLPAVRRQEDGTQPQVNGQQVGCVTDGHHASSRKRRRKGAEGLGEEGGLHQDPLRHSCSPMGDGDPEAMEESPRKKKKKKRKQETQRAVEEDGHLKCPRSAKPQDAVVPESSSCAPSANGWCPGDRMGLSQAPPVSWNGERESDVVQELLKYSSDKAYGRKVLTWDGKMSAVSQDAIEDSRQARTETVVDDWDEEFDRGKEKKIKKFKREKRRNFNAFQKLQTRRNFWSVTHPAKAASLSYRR
Method in brief: as §1

USP38 = molecular target: T2, USP38 (UniProt Q8NB14)
T2 sequence (whole entry): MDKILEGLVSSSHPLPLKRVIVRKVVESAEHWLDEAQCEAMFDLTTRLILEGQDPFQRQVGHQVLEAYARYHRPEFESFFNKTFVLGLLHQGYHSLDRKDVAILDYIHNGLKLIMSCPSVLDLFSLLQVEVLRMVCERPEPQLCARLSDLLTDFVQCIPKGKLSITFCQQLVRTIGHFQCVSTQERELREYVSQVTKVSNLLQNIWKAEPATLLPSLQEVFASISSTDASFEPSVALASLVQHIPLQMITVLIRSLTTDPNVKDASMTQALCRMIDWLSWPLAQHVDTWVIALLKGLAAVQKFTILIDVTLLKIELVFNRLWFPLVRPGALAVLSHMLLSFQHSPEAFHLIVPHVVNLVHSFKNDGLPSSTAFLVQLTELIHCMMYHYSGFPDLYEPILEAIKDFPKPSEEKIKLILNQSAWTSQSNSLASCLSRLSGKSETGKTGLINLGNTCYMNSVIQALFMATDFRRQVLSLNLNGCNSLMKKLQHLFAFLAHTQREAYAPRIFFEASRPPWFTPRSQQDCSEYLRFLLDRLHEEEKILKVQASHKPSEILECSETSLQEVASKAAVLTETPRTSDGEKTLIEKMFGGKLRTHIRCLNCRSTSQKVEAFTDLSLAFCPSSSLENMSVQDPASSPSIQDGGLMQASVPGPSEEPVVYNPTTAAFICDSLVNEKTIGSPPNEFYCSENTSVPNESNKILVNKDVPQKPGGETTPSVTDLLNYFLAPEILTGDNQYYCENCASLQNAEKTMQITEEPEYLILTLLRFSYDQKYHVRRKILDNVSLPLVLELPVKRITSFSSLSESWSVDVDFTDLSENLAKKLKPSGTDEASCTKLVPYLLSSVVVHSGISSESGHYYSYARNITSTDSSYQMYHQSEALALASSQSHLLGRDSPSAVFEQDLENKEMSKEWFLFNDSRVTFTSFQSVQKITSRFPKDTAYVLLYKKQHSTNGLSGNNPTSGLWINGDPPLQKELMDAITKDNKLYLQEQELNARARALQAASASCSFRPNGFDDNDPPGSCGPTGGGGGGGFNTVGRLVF
Method in brief: as §1

USP39 = molecular target: T3, USP39 (UniProt Q53GS9)
T3 sequence (whole entry): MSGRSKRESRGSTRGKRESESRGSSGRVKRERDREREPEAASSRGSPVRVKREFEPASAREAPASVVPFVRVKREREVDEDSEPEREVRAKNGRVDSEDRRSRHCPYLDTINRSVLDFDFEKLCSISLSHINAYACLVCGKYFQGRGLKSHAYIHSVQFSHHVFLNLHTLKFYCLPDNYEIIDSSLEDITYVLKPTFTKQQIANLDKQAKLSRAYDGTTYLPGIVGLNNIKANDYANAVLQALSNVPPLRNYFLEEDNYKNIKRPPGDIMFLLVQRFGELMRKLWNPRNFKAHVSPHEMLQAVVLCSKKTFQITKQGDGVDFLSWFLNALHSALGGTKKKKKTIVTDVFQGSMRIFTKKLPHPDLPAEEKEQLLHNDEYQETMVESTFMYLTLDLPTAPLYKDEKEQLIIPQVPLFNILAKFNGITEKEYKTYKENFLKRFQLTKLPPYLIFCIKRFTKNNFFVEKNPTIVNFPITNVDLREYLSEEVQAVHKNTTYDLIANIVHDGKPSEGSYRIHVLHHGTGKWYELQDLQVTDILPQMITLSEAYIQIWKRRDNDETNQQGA
Method in brief: as §1

USP4 = molecular target: T4, USP4 (UniProt Q13107)
T4 sequence (whole entry): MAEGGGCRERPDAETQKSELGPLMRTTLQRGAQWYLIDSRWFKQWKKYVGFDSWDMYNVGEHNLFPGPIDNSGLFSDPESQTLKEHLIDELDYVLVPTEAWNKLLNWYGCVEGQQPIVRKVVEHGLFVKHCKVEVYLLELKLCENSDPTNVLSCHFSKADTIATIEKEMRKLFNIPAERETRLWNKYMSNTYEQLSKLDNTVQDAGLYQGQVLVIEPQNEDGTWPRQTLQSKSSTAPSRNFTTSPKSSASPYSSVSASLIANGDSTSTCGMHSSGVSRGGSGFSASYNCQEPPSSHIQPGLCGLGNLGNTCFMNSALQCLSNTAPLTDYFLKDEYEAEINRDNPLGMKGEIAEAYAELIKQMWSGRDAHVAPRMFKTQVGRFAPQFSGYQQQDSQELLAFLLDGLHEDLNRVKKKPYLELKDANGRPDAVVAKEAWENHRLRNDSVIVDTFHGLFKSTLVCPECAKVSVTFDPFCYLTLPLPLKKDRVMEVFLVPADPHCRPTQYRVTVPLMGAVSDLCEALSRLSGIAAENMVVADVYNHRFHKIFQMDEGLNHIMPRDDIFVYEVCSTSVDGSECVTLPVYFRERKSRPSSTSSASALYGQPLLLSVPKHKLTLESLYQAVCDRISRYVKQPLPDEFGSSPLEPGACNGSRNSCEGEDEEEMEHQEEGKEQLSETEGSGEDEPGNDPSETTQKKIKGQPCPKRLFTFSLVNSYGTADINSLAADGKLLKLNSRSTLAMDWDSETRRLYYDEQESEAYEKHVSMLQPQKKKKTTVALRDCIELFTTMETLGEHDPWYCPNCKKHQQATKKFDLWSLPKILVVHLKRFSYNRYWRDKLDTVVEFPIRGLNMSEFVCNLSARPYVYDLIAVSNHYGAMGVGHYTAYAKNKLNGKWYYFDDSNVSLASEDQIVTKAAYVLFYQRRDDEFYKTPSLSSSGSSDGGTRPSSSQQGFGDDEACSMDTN
Method in brief: as §1

Measured: log2 ratio of Biotin-Ahx-Ub-VS probe labelling

Chain of USP34 (Q70CQ2 whole entry, the tested form may be a part): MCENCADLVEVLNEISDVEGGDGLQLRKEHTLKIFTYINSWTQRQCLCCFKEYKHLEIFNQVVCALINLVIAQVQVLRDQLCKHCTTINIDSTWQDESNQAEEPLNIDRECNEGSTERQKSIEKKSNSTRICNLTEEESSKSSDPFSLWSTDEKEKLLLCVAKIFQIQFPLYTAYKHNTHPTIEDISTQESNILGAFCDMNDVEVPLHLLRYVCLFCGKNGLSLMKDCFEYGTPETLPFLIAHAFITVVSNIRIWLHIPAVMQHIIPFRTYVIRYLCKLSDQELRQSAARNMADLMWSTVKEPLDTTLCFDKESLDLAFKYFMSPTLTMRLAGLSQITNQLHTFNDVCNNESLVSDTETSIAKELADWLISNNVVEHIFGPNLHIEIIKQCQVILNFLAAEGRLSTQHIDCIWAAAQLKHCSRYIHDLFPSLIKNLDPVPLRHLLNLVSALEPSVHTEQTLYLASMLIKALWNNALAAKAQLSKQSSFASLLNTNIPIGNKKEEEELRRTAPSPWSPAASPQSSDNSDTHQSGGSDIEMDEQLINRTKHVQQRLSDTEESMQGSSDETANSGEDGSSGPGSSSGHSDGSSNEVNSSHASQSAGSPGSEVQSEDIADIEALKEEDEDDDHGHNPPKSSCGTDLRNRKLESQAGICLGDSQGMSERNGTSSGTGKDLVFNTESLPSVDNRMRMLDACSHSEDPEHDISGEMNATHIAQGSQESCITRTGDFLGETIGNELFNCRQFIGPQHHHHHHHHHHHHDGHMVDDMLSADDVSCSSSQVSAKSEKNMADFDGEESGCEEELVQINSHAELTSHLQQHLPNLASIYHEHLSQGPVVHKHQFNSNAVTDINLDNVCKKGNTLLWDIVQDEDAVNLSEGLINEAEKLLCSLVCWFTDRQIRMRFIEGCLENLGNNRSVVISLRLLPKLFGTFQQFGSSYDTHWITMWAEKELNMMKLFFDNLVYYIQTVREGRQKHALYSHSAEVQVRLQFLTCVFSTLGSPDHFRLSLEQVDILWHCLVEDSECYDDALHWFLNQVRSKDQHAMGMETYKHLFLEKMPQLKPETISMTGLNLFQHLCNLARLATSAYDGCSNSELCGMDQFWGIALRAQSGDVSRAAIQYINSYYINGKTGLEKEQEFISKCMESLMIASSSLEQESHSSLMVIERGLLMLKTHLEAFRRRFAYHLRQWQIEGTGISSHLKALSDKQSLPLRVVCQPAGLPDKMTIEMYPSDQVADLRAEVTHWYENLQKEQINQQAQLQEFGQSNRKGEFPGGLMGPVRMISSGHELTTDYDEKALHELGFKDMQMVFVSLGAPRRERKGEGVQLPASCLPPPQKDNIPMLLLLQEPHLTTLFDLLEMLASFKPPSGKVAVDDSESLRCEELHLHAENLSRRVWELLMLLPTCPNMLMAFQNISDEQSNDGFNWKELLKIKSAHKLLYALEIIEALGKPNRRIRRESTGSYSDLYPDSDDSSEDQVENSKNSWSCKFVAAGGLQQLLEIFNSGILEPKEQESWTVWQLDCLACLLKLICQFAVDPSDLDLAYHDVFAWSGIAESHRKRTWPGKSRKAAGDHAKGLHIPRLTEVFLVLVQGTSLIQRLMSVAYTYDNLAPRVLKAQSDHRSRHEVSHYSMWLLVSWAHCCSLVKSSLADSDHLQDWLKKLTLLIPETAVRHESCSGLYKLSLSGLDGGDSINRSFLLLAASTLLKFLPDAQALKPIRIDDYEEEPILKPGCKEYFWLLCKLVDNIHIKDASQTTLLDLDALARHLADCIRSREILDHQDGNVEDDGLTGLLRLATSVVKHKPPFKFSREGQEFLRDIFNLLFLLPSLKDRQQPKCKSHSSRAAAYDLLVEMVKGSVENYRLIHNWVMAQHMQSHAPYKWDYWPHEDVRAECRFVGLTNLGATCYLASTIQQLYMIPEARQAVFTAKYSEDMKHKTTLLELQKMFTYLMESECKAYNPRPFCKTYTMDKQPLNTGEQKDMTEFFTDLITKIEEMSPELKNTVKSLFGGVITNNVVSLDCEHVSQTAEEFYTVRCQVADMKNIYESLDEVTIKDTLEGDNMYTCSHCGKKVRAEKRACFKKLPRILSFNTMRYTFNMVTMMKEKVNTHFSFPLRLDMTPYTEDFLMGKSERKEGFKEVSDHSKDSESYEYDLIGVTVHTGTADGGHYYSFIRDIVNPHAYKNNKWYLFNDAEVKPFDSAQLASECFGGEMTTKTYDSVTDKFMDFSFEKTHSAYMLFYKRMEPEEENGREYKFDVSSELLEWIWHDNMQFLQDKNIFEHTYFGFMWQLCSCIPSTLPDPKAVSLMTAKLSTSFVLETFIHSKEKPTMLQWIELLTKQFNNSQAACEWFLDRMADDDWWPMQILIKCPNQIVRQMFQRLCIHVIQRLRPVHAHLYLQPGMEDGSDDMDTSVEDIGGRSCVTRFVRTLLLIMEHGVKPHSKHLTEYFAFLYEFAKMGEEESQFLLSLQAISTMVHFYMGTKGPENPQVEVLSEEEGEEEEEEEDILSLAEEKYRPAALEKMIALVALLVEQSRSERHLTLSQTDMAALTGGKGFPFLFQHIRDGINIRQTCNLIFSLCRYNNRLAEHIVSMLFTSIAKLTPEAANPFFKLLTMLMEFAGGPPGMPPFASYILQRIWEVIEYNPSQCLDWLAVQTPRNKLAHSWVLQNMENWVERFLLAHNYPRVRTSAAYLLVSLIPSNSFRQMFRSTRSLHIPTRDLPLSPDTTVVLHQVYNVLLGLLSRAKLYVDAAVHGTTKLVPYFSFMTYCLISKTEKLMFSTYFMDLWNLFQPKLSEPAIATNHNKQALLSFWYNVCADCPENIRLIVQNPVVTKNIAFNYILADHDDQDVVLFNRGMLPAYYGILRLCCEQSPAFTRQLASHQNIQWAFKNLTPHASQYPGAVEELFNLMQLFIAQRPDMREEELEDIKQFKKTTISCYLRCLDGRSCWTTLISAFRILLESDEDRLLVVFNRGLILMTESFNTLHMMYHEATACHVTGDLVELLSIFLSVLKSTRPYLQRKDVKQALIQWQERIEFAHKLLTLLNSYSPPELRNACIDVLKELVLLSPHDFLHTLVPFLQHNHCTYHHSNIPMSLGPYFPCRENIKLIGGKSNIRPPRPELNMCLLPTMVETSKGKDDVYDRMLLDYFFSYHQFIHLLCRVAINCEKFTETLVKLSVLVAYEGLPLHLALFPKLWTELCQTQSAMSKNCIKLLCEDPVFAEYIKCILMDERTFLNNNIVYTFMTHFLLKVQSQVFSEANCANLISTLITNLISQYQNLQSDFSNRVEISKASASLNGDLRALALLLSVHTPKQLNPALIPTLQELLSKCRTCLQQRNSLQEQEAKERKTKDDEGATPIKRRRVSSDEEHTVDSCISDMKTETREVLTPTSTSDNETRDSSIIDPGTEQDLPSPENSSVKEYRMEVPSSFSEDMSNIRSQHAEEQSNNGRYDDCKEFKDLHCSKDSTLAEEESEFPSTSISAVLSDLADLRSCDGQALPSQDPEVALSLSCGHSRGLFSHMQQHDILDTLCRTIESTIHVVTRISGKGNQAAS

O=C(CCl)NCc1cccc(F)c1
inactive: USP34 -0.0351 | USP36 -0.312 | USP38 0.0703 | USP39 -0.114 | USP4 -0.0159
